This note sets out measurements from PubChem BioAssay (EPA / NIEHS).

Records with an inconclusive call do not appear. The source made the active and inactive calls. The calls were made as follows, unless noted: active = hit-call score of the fitted dose curve at least 0.9, where 1 is the maximum; inconclusive = response in the unintended direction; inactive = score below 0.9.

Assay [1] has as its target human Retinoic Acid Receptor beta (RARb), RARB (gene 5915) (UniProt P10826). Description: ATG_RARb_TRANS: Attagene TRANS-FACTORIAL HepG2 Assay for human Retinoic Acid Receptor beta (AID 2283004). In short, it runs like this: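 Transient transfection of HepG2 with multiple reporter units → chemical dosing, 24 h → total RNA isolation → RT with oligo(dT) → reporter-specific PCR, 6-FAM primer extension, HpaI digest → capillary electrophoresis. Positive direction vs DMSO control.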

In assay [2] the target is Retinoic acid receptor alpha (Homo sapiens) (UniProt P10276). Nature of the assay: ATG_RARa_TRANS: Attagene TRANS-FACTORIAL HepG2 Assay for human Retinoic Acid Receptor alpha (RARa) (AID 2283005). In short, it runs like this: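 Reporter transcripts, measured by RT-PCR with fluorescent labeling and capillary electrophoresis after 24 h dosing, reflect activity of an exogenous human RARa–GAL4 fusion in transiently transfected HepG2. Fitted for increase relative to DMSO.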
Retinoic acid receptor alpha (Homo sapiens), sequence (P10276 whole entry, looked up, the tested form may be a part): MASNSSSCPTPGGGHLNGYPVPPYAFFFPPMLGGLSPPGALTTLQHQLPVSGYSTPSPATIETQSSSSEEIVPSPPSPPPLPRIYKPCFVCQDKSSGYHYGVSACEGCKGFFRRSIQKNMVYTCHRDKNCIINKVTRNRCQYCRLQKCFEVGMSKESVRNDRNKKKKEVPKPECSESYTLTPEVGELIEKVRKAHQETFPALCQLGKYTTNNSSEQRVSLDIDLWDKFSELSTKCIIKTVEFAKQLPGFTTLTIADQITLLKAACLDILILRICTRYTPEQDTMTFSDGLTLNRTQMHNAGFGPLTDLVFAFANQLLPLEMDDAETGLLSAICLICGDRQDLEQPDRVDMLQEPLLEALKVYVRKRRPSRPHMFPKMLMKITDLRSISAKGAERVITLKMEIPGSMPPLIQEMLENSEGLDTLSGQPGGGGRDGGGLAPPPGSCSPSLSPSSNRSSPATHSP

The nature of assay [3]: BSK_3C_Proliferation: Cell Proliferation Assessment in the BioMAP Diversity Plus: 3C Assay (AID 2283006; active = hit-call score of the fitted dose curve at least 0.9, where 1 is the maximum; inactive = score below 0.9;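 as to AC50: potency may reflect either rise or fall in cell number versus DMSO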). To be noted: primary human endothelial cells (HUVEC). In short, it runs like this:
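Proliferation of human vascular endothelial primary cells after 48 h dosing, quantified as SRB-stained protein at 560 nm relative to DMSO.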

Assay [4] addresses human Retinoic Acid Receptor gamma (RARg), RARG (gene 5916) (UniProt P13631). Nature of the assay: ATG_RARg_TRANS: Attagene TRANS-FACTORIAL HepG2 Assay for human Retinoic Acid Receptor gamma (RARg) (AID 2283009). In short, it runs like this: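 HepG2, RARg-GAL4 TRANS system, 24 h exposure; reporter mRNA by RT-PCR + CE fluorescence; increase over DMSO.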
For assay [5], the target named is human RAR-related Orphan Receptor gamma (RORg), RORC (gene 6097) (UniProt P51449). Description: ATG_RORg_TRANS: Attagene TRANS-FACTORIAL HepG2 Assay for human RAR-related Orphan Receptor gamma (RORg) (AID 2283011). The gist of the method: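 First, HepG2 liver cells were transfected with GAL4-UAS-driven reporter constructs and the RORg-Gal4 fusion. Next, they were treated with chemical for 24 h. Finally, reporter mRNA was quantified by RT-PCR and capillary electrophoresis, with upward activity fitted against DMSO.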
human RAR-related Orphan Receptor gamma (RORg), RORC (gene 6097), sequence (P51449 whole entry, looked up, the tested form may be a part): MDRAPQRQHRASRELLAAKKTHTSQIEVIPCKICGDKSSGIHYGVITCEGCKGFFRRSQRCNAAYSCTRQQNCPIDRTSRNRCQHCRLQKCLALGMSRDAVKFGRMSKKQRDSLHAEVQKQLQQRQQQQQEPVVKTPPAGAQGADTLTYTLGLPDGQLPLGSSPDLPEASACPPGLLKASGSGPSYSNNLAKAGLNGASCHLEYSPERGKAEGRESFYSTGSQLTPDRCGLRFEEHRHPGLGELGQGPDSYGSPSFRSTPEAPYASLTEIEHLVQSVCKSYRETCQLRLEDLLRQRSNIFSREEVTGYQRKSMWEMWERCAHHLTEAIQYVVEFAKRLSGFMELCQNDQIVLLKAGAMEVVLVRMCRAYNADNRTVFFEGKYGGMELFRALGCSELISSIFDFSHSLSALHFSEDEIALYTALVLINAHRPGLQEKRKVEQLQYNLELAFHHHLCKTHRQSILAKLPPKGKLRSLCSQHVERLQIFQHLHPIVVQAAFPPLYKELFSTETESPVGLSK

The target of assay [6] is Retinoic acid receptor RXR-alpha (Homo sapiens) (UniProt P19793). Description: ATG_RXRa_TRANS: Attagene TRANS-FACTORIAL HepG2 Assay for human Retinoid X Receptor alpha (RXRa) (AID 2283012). The gist of the method: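 Cells (HepG2) carried transiently transfected GAL4-responsive reporter units. Following a 24 h chemical incubation, reporter mRNA induction was read via RT-PCR fragment analysis; DMSO served as negative control and baseline.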
Retinoic acid receptor RXR-alpha (Homo sapiens), sequence (P19793 whole entry, looked up, the tested form may be a part): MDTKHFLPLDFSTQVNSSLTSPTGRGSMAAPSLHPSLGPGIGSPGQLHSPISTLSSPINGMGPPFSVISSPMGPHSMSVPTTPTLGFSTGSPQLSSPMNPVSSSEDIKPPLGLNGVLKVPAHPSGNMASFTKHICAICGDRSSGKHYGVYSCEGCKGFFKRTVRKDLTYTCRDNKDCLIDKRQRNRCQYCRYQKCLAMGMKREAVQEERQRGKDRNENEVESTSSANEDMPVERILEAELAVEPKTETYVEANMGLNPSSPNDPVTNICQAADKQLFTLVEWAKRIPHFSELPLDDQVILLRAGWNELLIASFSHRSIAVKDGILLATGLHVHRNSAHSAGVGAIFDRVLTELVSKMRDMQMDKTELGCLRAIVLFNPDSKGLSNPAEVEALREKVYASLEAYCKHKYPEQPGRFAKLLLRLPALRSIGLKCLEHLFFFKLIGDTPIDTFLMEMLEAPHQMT

Assay [7] deals with human Retinoid X Receptor beta (RXRb), RXRB (gene 6257) (UniProt P28702). Nature of the assay: ATG_RXRb_TRANS: Attagene TRANS-FACTORIAL HepG2 Assay for human Retinoid X Receptor beta (RXRb) (AID 2283013). In short, it runs like this:
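Multiplexed TRANS reporter assay in HepG2; 24 h dosing; reporter mRNA by RT-PCR/CE fluorescence; gain-of-signal relative to DMSO.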

Read-out in assay [8]: E-selectin (Homo sapiens) (UniProt P16581)
Nature of the assay: BSK_3C_Eselectin: BioMAP Diversity Plus: 3C Assay for Eselectin Biomarker Activity (AID 2283015; active = hit-call score of the fitted dose curve at least 0.9, where 1 is the maximum; inactive = score below 0.9;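 as to outcome: cell surface E-selectin protein quantified by ELISA 24 h after dosing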). To be noted: primary human endothelial cells (HUVEC); actives raise or lower the signal. In short, it runs like this: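 ELISA read-out of E-selectin on endothelial monolayers after 24 h chemical treatment. Human umbilical vein primary cells served as the system, with DMSO defining baseline activity for bidirectional fitting.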

Read-out in assay [9]: Interleukin-1 alpha (IL1a), IL1A (gene 3552)
Description: BSK_BE3C_IL1a: BioMAP Diversity Plus: BE3C Assay for Interleukin-1 alpha (IL1a) Biomarker Activity (AID 2283016; active = hit-call score of the fitted dose curve at least 0.9, where 1 is the maximum; inactive = score below 0.9). To be noted: primary human bronchial epithelial cells; actives raise or lower the signal. The gist of the method: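 Cultures of primary human bronchial epithelial cells receive test chemical. After 24 h, IL-1a is quantified by ELISA, while parallel wells are fixed in TCA and SRB-stained for total protein. Changes in either direction are fitted relative to DMSO.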

Read-out in assay [10]: Monocyte Chemoattractant Protein-1 (MCP1), CCL2 (gene 6347)
Nature of the assay: BSK_3C_MCP1: BioMAP Diversity Plus: 3C Assay for Monocyte Chemoattractant Protein-1 (MCP1) Biomarker Activity (AID 2283017; active = hit-call score of the fitted dose curve at least 0.9, where 1 is the maximum; inactive = score below 0.9). As to conditions: primary human endothelial cells (HUVEC); actives raise or lower the signal. The gist of the method:
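ELISA read-out of MCP-1 from human umbilical vein endothelial cell cultures harvested 24 h post-dosing. Gain or loss of signal was fitted relative to DMSO.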

Read-out in assay [11]: Monocyte Chemoattractant Protein-1 (MCP1), CCL2 (gene 6347)
Nature of the assay: BSK_4H_MCP1: BioMAP Diversity Plus: 4H Assay for Monocyte Chemoattractant Protein-1 (MCP1) Biomarker Activity (AID 2283018; active = hit-call score of the fitted dose curve at least 0.9, where 1 is the maximum; inactive = score below 0.9). To be noted: primary human endothelial cells (HUVEC); actives raise or lower the signal. In short, it runs like this: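 Readout: MCP-1 ELISA on compound-treated HUVEC, sampled 24 h post-dosing. Baseline and negative control DMSO; bidirectional fit. Overt toxicity checked alongside by sulforhodamine B protein staining at time of biomarker measurement.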

Read-out in assay [12]: Human Leukocyte Antigen - DR isotype (HLADR), HLA-DRA (gene 3122)
Nature of the assay: BSK_3C_HLADR: BioMAP Diversity Plus: 3C Assay for Human Leukocyte Antigen - DR isotype (HLADR) Biomarker Activity (AID 2283019; active = hit-call score of the fitted dose curve at least 0.9, where 1 is the maximum; inactive = score below 0.9). To be noted: primary human endothelial cells (HUVEC); actives raise or lower the signal. The gist of the method: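 ELISA readout of surface HLA-DR on human umbilical vein endothelium, taken 24 h after chemical treatment. Gain- and loss-of-signal were both fitted relative to DMSO.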

Read-out in assay [13]: Interleukin-8 (IL8), CXCL8 (gene 3576)
Description: BSK_3C_IL8: BioMAP Diversity Plus: 3C Assay for Interleukin-8 (IL8) Biomarker Activity (AID 2283020; active = hit-call score of the fitted dose curve at least 0.9, where 1 is the maximum; inactive = score below 0.9). As to conditions: primary human endothelial cells (HUVEC); actives raise or lower the signal. In short, it runs like this:
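Human vascular endothelial cells (umbilical vein) in the 3C system; IL-8 level detected by ELISA at 24 h post-dose, with DMSO as baseline.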

Assay [14] addresses human Vitamin D Receptor (VDR), VDR (gene 7421) (UniProt P11473). Nature of the assay: ATG_VDR_TRANS: Attagene TRANS-FACTORIAL HepG2 Assay for human Vitamin D Receptor (VDR) (AID 2283022). The gist of the method:
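Steps: transfect HepG2 with GAL4-UAS-driven reporter constructs; dose compounds 24 h; isolate RNA, reverse-transcribe, PCR-amplify with 6-FAM-labelled primer extension and HpaI digestion; quantify fragments by capillary electrophoresis relative to DMSO.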

The nature of assay [15]: BSK_3C_SRB: Viability Assessment in the BioMAP Diversity Plus: 3C Assay (AID 2283023; active = hit-call score of the fitted dose curve at least 0.9, where 1 is the maximum; inactive = score below 0.9;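 also: fitted both ways against DMSO so a hit may be signal rise or drop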). To be noted: primary human endothelial cells (HUVEC). The gist of the method:
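Absorbance at 560 nm of sulforhodamine B-stained (0.1%) total protein served as a cytotoxicity readout in human umbilical vein endothelial cells, 24 h after chemical treatment. Signal was fitted bidirectionally relative to DMSO.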

The target of assay [16] is Peroxisome proliferator-activated receptor gamma (Homo sapiens) (UniProt P37231). Nature of the assay: ATG_PPARg_TRANS: Attagene TRANS-FACTORIAL HepG2 Assay for human Peroxisome Proliferator-activated Receptor-gamma (PPARg) (AID 2283007). In short, it runs like this:
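HepG2 cells transiently transfected with multiplexed GAL4-UAS reporter units and exogenous chimeric NR-Gal4 proteins; reporter mRNA quantified after 24 h compound exposure by RT-PCR, fluorescent labelling, HpaI digestion and capillary electrophoresis; gain-of-signal fitted versus DMSO baseline.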

For assay [17], the target named is Nuclear receptor subfamily 1 group I member 2 (Homo sapiens) (UniProt O75469). Description: ATG_PXR_TRANS: Attagene TRANS-FACTORIAL HepG2 Assay for human Pregnane X Receptor (PXR) (AID 2283008). The gist of the method: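 Read-out is fluorescence of labelled reporter cDNA fragments separated by capillary electrophoresis after RT-PCR and HpaI digestion. Source: HepG2 cells carrying PXR-GAL4/UAS reporter constructs, treated 24 h; activity fitted upward relative to DMSO.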
Nuclear receptor subfamily 1 group I member 2 (Homo sapiens), sequence (O75469 whole entry, looked up, the tested form may be a part): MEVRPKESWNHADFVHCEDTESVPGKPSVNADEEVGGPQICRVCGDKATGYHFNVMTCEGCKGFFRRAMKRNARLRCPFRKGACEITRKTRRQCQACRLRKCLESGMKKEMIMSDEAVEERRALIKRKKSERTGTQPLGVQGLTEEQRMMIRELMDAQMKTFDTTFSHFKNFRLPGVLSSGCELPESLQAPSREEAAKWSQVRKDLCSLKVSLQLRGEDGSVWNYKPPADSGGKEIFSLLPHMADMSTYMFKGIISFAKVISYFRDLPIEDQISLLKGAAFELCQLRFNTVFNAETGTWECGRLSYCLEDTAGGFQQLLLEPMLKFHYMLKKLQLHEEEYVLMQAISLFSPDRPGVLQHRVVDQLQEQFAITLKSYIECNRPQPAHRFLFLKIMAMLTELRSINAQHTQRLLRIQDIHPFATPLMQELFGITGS

Assay [18] deals with human RAR-related Orphan Receptor beta (RORb), RORB (gene 6096) (UniProt Q92753). Nature of the assay: ATG_RORb_TRANS: Attagene TRANS-FACTORIAL HepG2 Assay for human RAR-related Orphan Receptor beta (RORb) (AID 2283010). In short, it runs like this: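 In this TRANS-format test, human HepG2 cells express chimeric NR-Gal4 fusion proteins driving GAL4-UAS reporters. After 24 h dosing, reporter transcripts are measured by fluorescent RT-PCR/capillary electrophoresis, with DMSO as negative control.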

Assay [19] deals with human Thyroid Receptor alpha (THRa1), THRA (gene 7067) (UniProt P10827). Nature of the assay: ATG_THRa1_TRANS: Attagene TRANS-FACTORIAL HepG2 Assay for human Thyroid Receptor alpha (THRa1) (AID 2283014). In short, it runs like this:
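Reporter transcript induction, read by capillary electrophoresis of 6-FAM-labelled RT-PCR products, reflects activity of a transfected THRa1-Gal4 fusion in HepG2 liver cells. Cells were dosed for 24 h; activity was fitted in the positive direction against DMSO.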

Read-out in assay [20]: Monokine induced gamma interferon (MIG), CXCL9 (gene 4283)
Nature of the assay: BSK_3C_MIG: BioMAP Diversity Plus: 3C Assay for Monokine induced gamma interferon (MIG) Biomarker Activity (AID 2283021; active = hit-call score of the fitted dose curve at least 0.9, where 1 is the maximum; inactive = score below 0.9). As to conditions: primary human endothelial cells (HUVEC); actives raise or lower the signal. The gist of the method: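 After 24 h of treatment, human umbilical vein endothelial cultures (3C system) had their MIG biomarker level determined by ELISA, with DMSO serving as negative control.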

human Thyroid Receptor alpha (THRa1), THRA (gene 7067), sequence (P10827 whole entry, looked up, the tested form may be a part): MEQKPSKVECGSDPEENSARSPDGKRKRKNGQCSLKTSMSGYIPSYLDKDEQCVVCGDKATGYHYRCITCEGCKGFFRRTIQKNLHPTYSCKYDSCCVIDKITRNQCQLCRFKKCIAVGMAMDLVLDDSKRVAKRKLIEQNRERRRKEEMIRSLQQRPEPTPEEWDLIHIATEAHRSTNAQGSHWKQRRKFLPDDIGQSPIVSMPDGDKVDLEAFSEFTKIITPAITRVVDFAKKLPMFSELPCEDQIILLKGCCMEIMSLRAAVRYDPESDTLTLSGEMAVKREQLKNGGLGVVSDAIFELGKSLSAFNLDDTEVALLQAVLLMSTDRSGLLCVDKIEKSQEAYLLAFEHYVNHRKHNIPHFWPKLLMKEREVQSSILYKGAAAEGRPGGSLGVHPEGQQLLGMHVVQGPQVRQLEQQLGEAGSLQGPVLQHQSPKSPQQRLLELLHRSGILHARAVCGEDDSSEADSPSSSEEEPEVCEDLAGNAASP
human Retinoic Acid Receptor beta (RARb), RARB (gene 5915), sequence (P10826 whole entry, looked up): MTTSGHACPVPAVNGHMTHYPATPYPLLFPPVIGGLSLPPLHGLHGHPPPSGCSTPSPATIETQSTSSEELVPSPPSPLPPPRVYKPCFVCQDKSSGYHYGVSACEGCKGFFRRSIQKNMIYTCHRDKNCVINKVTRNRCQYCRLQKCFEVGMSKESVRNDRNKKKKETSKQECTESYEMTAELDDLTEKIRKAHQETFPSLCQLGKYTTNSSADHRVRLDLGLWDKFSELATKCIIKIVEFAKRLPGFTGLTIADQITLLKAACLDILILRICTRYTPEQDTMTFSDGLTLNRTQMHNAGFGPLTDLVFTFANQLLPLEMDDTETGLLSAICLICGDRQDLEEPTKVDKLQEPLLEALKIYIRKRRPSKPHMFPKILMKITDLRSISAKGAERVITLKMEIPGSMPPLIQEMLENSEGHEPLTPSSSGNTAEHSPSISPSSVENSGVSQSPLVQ
human Vitamin D Receptor (VDR), VDR (gene 7421), sequence (P11473 whole entry, looked up, the tested form may be a part): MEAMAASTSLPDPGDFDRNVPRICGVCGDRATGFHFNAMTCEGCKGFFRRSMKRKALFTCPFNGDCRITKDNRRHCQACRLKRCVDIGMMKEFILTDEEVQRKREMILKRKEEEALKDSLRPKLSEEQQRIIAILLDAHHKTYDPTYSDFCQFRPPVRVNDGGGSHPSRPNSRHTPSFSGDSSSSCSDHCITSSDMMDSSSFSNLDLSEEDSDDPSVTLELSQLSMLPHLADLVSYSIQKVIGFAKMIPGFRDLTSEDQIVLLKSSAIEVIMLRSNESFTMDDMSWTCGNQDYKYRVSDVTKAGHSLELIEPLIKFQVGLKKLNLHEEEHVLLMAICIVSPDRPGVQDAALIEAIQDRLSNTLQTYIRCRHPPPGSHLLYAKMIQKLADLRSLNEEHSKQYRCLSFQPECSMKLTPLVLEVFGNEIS
Peroxisome proliferator-activated receptor gamma (Homo sapiens), sequence (P37231 whole entry, looked up, the tested form may be a part): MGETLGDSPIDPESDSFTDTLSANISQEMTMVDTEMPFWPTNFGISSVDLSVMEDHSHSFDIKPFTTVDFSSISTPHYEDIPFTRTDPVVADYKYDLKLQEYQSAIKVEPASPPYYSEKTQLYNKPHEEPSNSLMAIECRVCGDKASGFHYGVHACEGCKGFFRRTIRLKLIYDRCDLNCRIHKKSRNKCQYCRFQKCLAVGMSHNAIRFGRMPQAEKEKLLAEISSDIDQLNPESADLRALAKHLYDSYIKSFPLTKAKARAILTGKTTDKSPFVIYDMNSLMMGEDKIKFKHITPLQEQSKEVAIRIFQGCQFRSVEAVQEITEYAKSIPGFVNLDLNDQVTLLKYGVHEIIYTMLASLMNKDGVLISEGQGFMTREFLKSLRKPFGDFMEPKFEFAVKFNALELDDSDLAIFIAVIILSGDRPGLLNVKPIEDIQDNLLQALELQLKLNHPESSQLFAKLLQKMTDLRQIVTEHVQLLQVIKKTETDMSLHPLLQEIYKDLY
E-selectin (Homo sapiens), sequence (P16581 whole entry, looked up): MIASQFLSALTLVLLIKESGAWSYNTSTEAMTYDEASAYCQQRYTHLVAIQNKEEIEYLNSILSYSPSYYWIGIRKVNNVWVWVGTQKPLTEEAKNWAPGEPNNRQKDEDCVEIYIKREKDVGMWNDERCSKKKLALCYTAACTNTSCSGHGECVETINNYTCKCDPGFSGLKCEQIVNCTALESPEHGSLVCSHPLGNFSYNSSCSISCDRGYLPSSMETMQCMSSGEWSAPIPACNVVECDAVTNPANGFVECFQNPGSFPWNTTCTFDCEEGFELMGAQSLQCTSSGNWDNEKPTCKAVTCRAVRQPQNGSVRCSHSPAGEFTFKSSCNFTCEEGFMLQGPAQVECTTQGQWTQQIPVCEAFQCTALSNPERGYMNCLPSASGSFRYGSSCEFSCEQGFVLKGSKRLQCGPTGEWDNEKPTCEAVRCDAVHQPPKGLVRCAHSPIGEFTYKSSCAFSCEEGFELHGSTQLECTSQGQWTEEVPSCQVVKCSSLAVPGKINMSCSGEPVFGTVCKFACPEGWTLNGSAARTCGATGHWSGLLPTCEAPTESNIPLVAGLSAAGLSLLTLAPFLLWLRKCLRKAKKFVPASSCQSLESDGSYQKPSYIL
human Retinoic Acid Receptor gamma (RARg), RARG (gene 5916), sequence (P13631 whole entry, looked up, the tested form may be a part): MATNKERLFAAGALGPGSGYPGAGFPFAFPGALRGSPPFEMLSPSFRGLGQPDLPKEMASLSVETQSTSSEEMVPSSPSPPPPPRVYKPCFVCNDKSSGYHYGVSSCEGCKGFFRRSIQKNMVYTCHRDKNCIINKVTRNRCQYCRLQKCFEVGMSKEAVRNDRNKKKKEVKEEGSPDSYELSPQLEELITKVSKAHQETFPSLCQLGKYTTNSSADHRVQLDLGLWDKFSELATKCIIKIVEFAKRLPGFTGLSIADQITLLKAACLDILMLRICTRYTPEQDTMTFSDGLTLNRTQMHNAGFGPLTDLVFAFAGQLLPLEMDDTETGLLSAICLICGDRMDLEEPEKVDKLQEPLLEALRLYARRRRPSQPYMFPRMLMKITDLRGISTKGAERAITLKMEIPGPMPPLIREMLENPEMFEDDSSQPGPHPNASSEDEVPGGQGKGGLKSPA

With `ClCC(Cl)CCl`, the compound was called inactive in assay [1], in [2], in assay [3], in assay [4], in [5] and in assay [6]. Moreover, the compound was called inactive in [7], in assay [8], in [9], in assay [10], in [11] and in assay [12]. Also, the result in assay [13], in assay [14] and in assay [15] was inactive.

With `CC(C)OC(=O)Nc1ccccc1`, the call in [1], in [2], in assay [16], in assay [17] and in assay [4] was inactive.

Consider `CC(C)c1cccc(C(C)C)c1O`, for which the result in [1], in assay [2], in assay [4], in assay [18], in assay [6] and in assay [19] was inactive. Further, in assay [14], the call was inactive. In addition, the AC50 in assay [17] is 4.74 µM (active); in [7], 50.6 µM (active).

As for `CNC(=O)O/N=C/C(C)(C)S(C)=O` (stereo not drawn), the compound was classed as inactive in assay [1], in assay [17], in assay [7] and in assay [19]. Besides, the AC50 in assay [16] was 41.1 µM (active).

As to `O=C(O)C(Cl)(Cl)Cl`, the outcome in [1], in assay [2], in [3], in assay [17], in assay [18] and in assay [5] was inactive. In addition, the call in assay [6], in assay [7], in assay [19], in assay [8], in assay [9] and in assay [10] was inactive. The outcome in assay [11], in assay [12], in assay [20], in [14] and in assay [15] was inactive.

Regarding `COP(=S)(OC)Oc1cc(Cl)c(Cl)cc1Cl`, the call in assay [1], in assay [4], in assay [6], in assay [8], in assay [9] and in assay [10] was inactive. For the same compound, the outcome in assay [11], in assay [13], in assay [20] and in [15] was inactive. The AC50 was 20 µM (active) in [3], 54.8 µM (active) in assay [16], 68.2 µM (active) in assay [7] and 27.4 µM (active) in assay [12].

In the case of `CC(C)(c1ccccc1)c1ccc(O)c(C(C)(C)c2ccccc2)c1`, the outcome in assay [1], in [2], in assay [6] and in [14] was inactive. The AC50 is 6.91 µM (active) in assay [3]; 0.148 µM (active) in [17]; 1.66 µM (active) in assay [7]; 10.6 µM (active) in [8]; 28.5 µM (active) in assay [9]; 10.8 µM (active) in [10]. Moreover, the AC50 in assay [11] is 7.28 µM (active); in assay [12], 7.99 µM (active); in assay [13], 10.1 µM (active); in assay [15], 8.56 µM (active).

Regarding `O=C(Cc1ccccc1)c1ccccc1`, the call in [1], in assay [2], in [4], in assay [6], in assay [7] and in assay [14] was inactive. Moreover, in assay [17], the AC50 is 27.8 µM (active).

As for `BrCCBr`, the outcome in assay [1], in [2], in [3], in assay [16], in assay [17] and in [4] was inactive. Besides, the result in assay [5], in assay [6], in assay [8], in assay [9], in assay [10] and in assay [11] was inactive. Besides, the outcome in assay [12], in assay [20], in assay [14] and in assay [15] was inactive. In addition, in assay [7], the AC50 was 48.2 µM (active).
